Results from PubChem BioAssay (NCATS).
Inconclusive results are not listed. Active and inactive are the calls of the source. Calls follow the shape of the dose curve; as a rule, active = well fitted inhibition curve with a large enough effect; inconclusive = small, poorly fitted or top-dose-only effect; inactive = flat fitted curve, though single readings scatter.

Tests used:
[1] = tested on: CRL-7250; test: Cytotoxic Profiling of Annotated Libraries Using Quantitative High-Throughput Screening (AID 1296008); conditions: Five cell lines viability, CellTiter-Glo ATP luminescence, 48-72 h; max response: hits give low values; as to max response: % is scaled to controls: 0 for no effect and ±100 for the full control effect
Outline: (§1)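 Cytotoxicity was measured as CellTiter-Glo ATP luminescence, read after 10 min at room temperature. Compound treatment of the cells lasted 48 or 72 hr at 37 degrees Celsius in a qHTS format.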

[2] = tested on: HEK293; test: as above; conditions: Five cell lines viability, CellTiter-Glo ATP luminescence, 48-72 h; max response: hits give low values
Outline: as §1

[3] = tested on: HaCat; test: as above; conditions: Five cell lines viability, CellTiter-Glo ATP luminescence, 48-72 h; max response: hits give low values
Outline: as §1

[4] = tested on: NIH3T3; test: as above; conditions: Five cell lines viability, CellTiter-Glo ATP luminescence, 48-72 h; max response: hits give low values
Outline: as §1

[5] = tested on: TAB165; test: qHTS profiling for inhibitors of Plasmodium falciparum proliferation (AID 504749);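 also: 0% = DMSO vehicle and full inhibition = artemisinin control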; conditions: P. falciparum in erythrocytes, SYBR Green DNA, 72 h; series mostly up to 28.7 µM
Outline: (§2)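 In a 72 h erythrocytic culture (37 C, humidified, 5% CO2) at 2.5% hematocrit and 0.3% starting parasitemia, compounds were tested; SYBR Green I in detergent lysis buffer stained parasite DNA overnight.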

[6] = tested on: W2; test: as above; conditions: P. falciparum in erythrocytes, SYBR Green DNA, 72 h; series mostly up to 28.7 µM
Outline: as §2

[7] = tested on: KB-3-1; test: Cytotoxic Profiling of Annotated Libraries Using Quantitative High-Throughput Screening (AID 1296008); conditions: Five cell lines viability, CellTiter-Glo ATP luminescence, 48-72 h; max response: hits give low values; as to max response: % is scaled to controls: 0 for no effect and ±100 for the full control effect
Outline: as §1

[8] = tested on: HACAT; test: qHTS assay to identify novel small-molecules to repurpose for Merkel cell carcinoma treatment (AID 1296009); conditions: MCC and control cell lines, CellTiter-Glo viability, 72 h; at 44.8 µM (top of the series) unless noted
Outline: (§3)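 Cell viability measured by CellTiter-Glo following 72 hr compound treatment at 37 degree celsius, with NPC and MIPE libraries tested in 8- and 11-point concentration series.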

[9] = tested on: HEK293T; test: as above; conditions: MCC and control cell lines, CellTiter-Glo viability, 72 h; at 44.8 µM (top of the series)
Outline: as §3

[10] = tested on: CRL-7250; test: as above; conditions: MCC and control cell lines, CellTiter-Glo viability, 72 h; at 44.8 µM (top of the series) unless noted
Outline: as §3
Also: nearly all actives have a fitted effect of over 60% in size.

ClCc1cccc(Cl)c1
inactive: max response [1] -10.5% | max response [2] -1.26% | max response [3] 1.97% | max response [4] 0.768%

c1ccc2nc(N3CCNCC3)ccc2c1
inactive: Potency [5] | Potency [6] | max response [1] -2.05% | max response [2] -18% | max response [3] -23.1% | max response [7] -16.3% | max response [4] 0.319%

CC(C)[N+](C)(CCC(C(N)=O)(c1ccccc1)c1ccccc1)C(C)C
inactive: Potency [5] | max response [1] 3.89% | max response [2] -1% | outcome [3] | max response [7] 11.9% | outcome [4] | outcome [8]

CCOC(=O)C1(c2ccccc2)CCN(CCc2ccc(N)cc2)CC1
inactive: max response [1] -7.28% | max response [2] -24.8% | max response [3] -21.6% | max response [4] 2.24%

CCC(=O)C(CCN(C)C)(c1ccccc1)c1ccccc1
inactive: max response [1] -11.9% | max response [2] -18.5% | max response [3] -17.8% | max response [4] 2.72%

CC(C)NCC(O)c1ccc(N)c(C#N)c1 (stereo not drawn)
inactive: Potency [5] | Potency [6] | max response [1] 3.52% | outcome [2] | max response [3] -0.104% | max response [7] -10.3% | max response [4] 2.77% | outcome [9]

O=C(O)Cc1ccccc1
inactive: max response [1] -22.4% | max response [2] -7.97% | outcome [3] | max response [7] -2.72% | outcome [4] | outcome [8]

C[N+](C)(C)CCOC(=O)C(O)(c1ccccc1)c1ccccc1
inactive: Potency [5] | Potency [6] | max response [1] 1.11% | max response [2] -0.686% | max response [3] 1.68% | max response [7] -1.19% | max response [4] 2.06%

C[C@]12CC[C@H]3[C@@H](CC=C4C[C@@H](O)CC[C@@]43C)[C@@H]1CC[C@@H]2O
inactive: Potency [5] | Potency [6] | max response [1] -19.9% | max response [2] -6.75% | outcome [3] | max response [7] -11.4% | max response [4] 4.53% | outcome [8]

CN(C)C(=O)Oc1cc(OC(=O)N(C)C)cc(C(O)CNC(C)(C)C)c1 (stereo not drawn)
inactive: max response [1] -6.2% | max response [2] -17.2% | outcome [3] | max response [7] -2.49% | max response [4] -1.01% | outcome [8]

OC(O)C(Cl)(Cl)Cl
inactive: Potency [5] | max response [1] -3.66% | max response [2] -2.43% | outcome [3] | max response [7] 1.25% | outcome [4] | outcome [8]

CCOC(=O)NC(C)(C)Cc1ccc(Cl)cc1
inactive: max response [1] -4.28% | outcome [2] | max response [3] 1.84% | max response [7] 2.37% | max response [4] -3.93% | outcome [9]

Sc1ccccc1Cl
inactive: max response [1] 1.34% | max response [2] -0.79% | max response [3] -3.98% | max response [4] 2.05%

CC1Sc2c(C(=O)O)c(=O)c3cc(F)c(N4CCNCC4)cc3n21 (stereo not drawn)
inactive: max response [1] -1.22% | max response [2] 4.19% | max response [3] 0.258% | outcome [4]

CCOC(=O)NC(O)C(Cl)(Cl)Cl (stereo not drawn)
inactive: Potency [5] | Potency [6] | max response [1] 0.547% | max response [2] -1.01% | outcome [3] | max response [7] 11.7% | max response [4] 0.136% | outcome [8]

Nc1ccc(Cl)cc1C(=O)c1ccccc1F
inactive: max response [1] -4.36% | max response [2] -6.5% | max response [3] 0.566% | max response [4] 0.255%

CNC(=O)NC(O)C(Cl)(Cl)Cl (stereo not drawn)
inactive: Potency [5] | Potency [6] | max response [1] 2.85% | max response [2] 2.62% | outcome [3] | max response [7] 2.2% | max response [4] -0.697% | outcome [8]

CCOP(=S)(OCC)O/N=C(\C#N)c1ccccc1
inactive: max response [1] -6.28% | outcome [2] | outcome [3] | max response [7] -0.0569% | outcome [4] | outcome [8] | outcome [9]

CCOC(=O)C(c1c(O)c2ccccc2oc1=O)c1c(O)c2ccccc2oc1=O
inactive: max response [1] -6.62% | outcome [2] | outcome [3] | outcome [4] | outcome [8] | outcome [9]

CCCC(C)C1(CC)C(=O)N=C(S)NC1=O (stereo not drawn)
inactive: max response [1] -2.8% | outcome [2] | max response [3] -26.2% | max response [4] -2.94% | outcome [9]

O=C1CN2CCOC2(c2ccccc2Cl)c2cc(Cl)ccc2N1 (stereo not drawn)
inactive: outcome [1] | max response [2] -3.36% | max response [3] -2.33% | outcome [4] | outcome [10]

C[C@H](CN1CCOCC1)C(C(=O)N1CCCC1)(c1ccccc1)c1ccccc1
inactive: max response [1] -21.1% | max response [3] -13.3% | max response [7] 1.9% | max response [4] -7.32%

C[C@]12CC[C@H]3[C@@H](CCC4=CC(=O)CC[C@@]43C)[C@@H]1CC[C@@H]2C(=O)O
inactive: outcome [1] | max response [2] -4.71% | outcome [3] | max response [4] 3.4% | outcome [8]

COc1cc(C[C@@H](C)N)c(OC)cc1C
inactive: max response [1] -47.5% | max response [2] -43.2% | max response [7] -10.2% | max response [4] -23.9%
